Only some compounds are listed: those with a hit (about 19% of all), similar ones and a draw of the others.
TDP1 cell noCPT: qHTS for Inhibitors of human tyrosyl-DNA phosphodiesterase 1 (TDP1): qHTS in cells in absence of CPT; DT40 Tdp1-/- hTDP1 cells, no CPT, ATP luminescence, 48 h; 420,000 tested, 15% active; AID 686978, 2013; Potency, µM (doses to about 46.2 µM), inactives show at the highest dose activity change, negative = growth inhibition, actives largely listed as inhibitors; further: nearly all actives have a fitted effect of over 55% in size
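Compound effects on proliferation are scored in DT40 Tdp1-/-;hTDP1 cells in the absence of CPT. ATP levels (CellTiter-Glo luminescence) are recorded after a ≥48 hr, 37 °C incubation.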
TDP1 inh: qHTS Assay for Inhibitors of Tyrosyl-DNA Phosphodiesterase (TDP1); Tyrosyl-DNA phosphodiesterase 1 (Homo sapiens), Q9NUW8; recombinant TDP1, AlphaScreen DNA substrate cleavage; Potency, µM (series often up to 130 µM), without a hit: at the highest dose activity change, negative = inhibition, actives largely listed as inhibitors; 350,000 tested, 0.28% active; AID 485290, 2010; further: nearly all actives have a fitted effect of over 40% in size
Target sequence (Q9NUW8 whole entry, looked up): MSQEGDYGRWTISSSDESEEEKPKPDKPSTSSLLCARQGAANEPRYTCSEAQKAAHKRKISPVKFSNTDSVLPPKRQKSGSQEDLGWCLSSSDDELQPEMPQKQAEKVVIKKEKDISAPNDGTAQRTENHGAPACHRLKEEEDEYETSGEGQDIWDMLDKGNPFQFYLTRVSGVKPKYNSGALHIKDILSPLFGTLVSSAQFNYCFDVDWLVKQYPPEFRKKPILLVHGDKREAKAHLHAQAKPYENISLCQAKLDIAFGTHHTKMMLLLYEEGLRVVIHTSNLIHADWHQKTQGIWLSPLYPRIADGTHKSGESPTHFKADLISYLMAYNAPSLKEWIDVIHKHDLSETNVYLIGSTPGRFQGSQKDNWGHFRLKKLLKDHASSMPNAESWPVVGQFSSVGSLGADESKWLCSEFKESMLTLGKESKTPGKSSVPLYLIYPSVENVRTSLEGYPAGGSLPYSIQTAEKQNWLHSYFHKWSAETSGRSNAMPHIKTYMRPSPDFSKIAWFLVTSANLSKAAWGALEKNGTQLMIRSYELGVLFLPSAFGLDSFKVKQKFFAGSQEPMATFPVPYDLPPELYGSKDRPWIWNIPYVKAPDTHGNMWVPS
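Compounds were preincubated with Tdp1 (1 nM final) for 15 min at room temperature before substrate (15 nM final) started a 5 min reaction; beads (10 ug/ml final) were then added for 10 min before AlphaScreen detection.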
Gal4-VP16 FLuc: VP16 counterscreen qHTS for inhibitors of ROR gamma transcriptional activity. Drosophila S2 Gal4-VP16 UAS-luciferase, luminescence, 20 h. Potency, µM (titrated, usually from 53.6 µM), for the others: at the top dose activity, negative = inhibition, hits mostly inhibitors. 310,000 tested, 3.5% active. AID 2546, 2010;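 further: Gal4-VP16 expression switched on by copper sulfate through the metallothionein promoter; nearly all actives have a fitted effect of over 50% in size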
DT40 TDP1 CPT: qHTS for Inhibitors of human tyrosyl-DNA phosphodiesterase 1 (TDP1): qHTS in cells in presence of CPT | chicken DT40 Tdp1-/-;hTDP1 cells + 20 nM CPT, ATP luminescence, 48 h | Potency, µM (titrated, usually from 46.2 µM), without a hit: top-dose activity change, negative = growth inhibition, actives largely listed as inhibitors | 420,000 tested, 12% active | AID 686979, 2013; further: nearly all actives have a fitted effect of over 55% in size
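Chicken DT40 Tdp1-/- cells stably complemented with human TDP1 were seeded at 400 cells/well in medium containing 20 nM camptothecin, exposed to pin-transferred compounds, and grown at 37 °C for at least 48 hr. Viability was read as ATP luminescence.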
RORgamma inh: qHTS for inhibitors of ROR gamma transcriptional activity | Nuclear receptor ROR-gamma (Mus musculus), P51450 | Potency, µM (top dose mostly 53.6 µM), for inactives: top-dose activity change, negative = inhibition, actives largely listed as inhibitors | Drosophila S2 Gal4-RORgamma UAS-luciferase reporter, 20 h | AID 2551, 2010 | 310,000 tested, 5.4% active; further: nearly all actives have a fitted effect of over 60% in size
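Luciferase reporter read in Schneider cells carrying Gal4-RORγ (mouse) and UAS-Photinus luciferase; cells given compound 1 h before 700 uM copper sulfate induction, then incubated 20 h at ambient temperature.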
Starred values were filed as active, the others as inactive; [ ] = remark or other dose. The call rests on the fitted dose curve; in most records, active means well fitted curve in the direction sought with a large enough effect; inconclusive means small, poorly fitted or top-dose-only effect, or another doubt; inactive means no such curve, though single readings can be large; an effect the other way counts as inactive or inconclusive. On the % scale 0 is the no-effect control and ±100 the full control effect; potency means the concentration at half of the fitted maximal effect.

Screening O=C(Cc1c(F)c(F)c(F)c(F)c1F)Nc1nc(-c2ccccc2)cs1 returned TDP1 cell noCPT 16µM*, TDP1 inh 7%, Gal4-VP16 FLuc -22%, DT40 TDP1 CPT inconclusive and RORgamma inh inconclusive.
`COCCCNC(=O)c1ccc(-c2nc(CS(=O)(=O)c3ccc(C)cc3)c(C)o2)cc1` gave TDP1 cell noCPT 16µM*, TDP1 inh -6% and DT40 TDP1 CPT inconclusive.
Screening O=C(O)/C(=C\c1cccc(C(F)(F)F)c1)c1ccc(S(=O)(=O)N2CCCC2)s1 returned TDP1 cell noCPT -10%, TDP1 inh -1% and DT40 TDP1 CPT -23%.
COc1ccc(-c2csc(NC(C)=O)n2)cc1OC was read as TDP1 cell noCPT -22%, TDP1 inh 7%, Gal4-VP16 FLuc 19%, DT40 TDP1 CPT -30% and RORgamma inh 51%.
Screening COc1cc2cc(CN(C(=O)Nc3ccccc3)C3CCCC3)c(=O)[nH]c2cc1OC returned TDP1 cell noCPT -23%, TDP1 inh 6%, Gal4-VP16 FLuc 6%, DT40 TDP1 CPT -14% and RORgamma inh 4%.
Screening CCN1/C(=C\C=C(C(C)=O)C(C)=O)Sc2ccccc21 returned TDP1 cell noCPT inconclusive, TDP1 inh 4%, Gal4-VP16 FLuc 13%, DT40 TDP1 CPT inconclusive and RORgamma inh 10%.
`COC(=O)c1ccc(NC(=O)CN(C)S(=O)(=O)c2ccc3c(c2)CCCC(=O)N3)cc1` gave TDP1 inh 0%.
`Cc1cc(-n2ccnc(NCCc3ccc(S(N)(=O)=O)cc3)c2=O)ccc1Br` gave TDP1 cell noCPT 26µM*, TDP1 inh 8% and DT40 TDP1 CPT inconclusive.
`Cc1ccc2nc(NC(=O)C3CC3C)sc2c1` (configuration not stated) gave TDP1 cell noCPT inconclusive, Gal4-VP16 FLuc -13%, DT40 TDP1 CPT inconclusive and RORgamma inh 7.1µM*.
Screening CN(C(=O)COC(=O)C12CC3CC(CC(Cl)(C3)C1)C2)C1(C#N)CCCCC1 returned TDP1 cell noCPT -6%, TDP1 inh 1% and DT40 TDP1 CPT inconclusive.
For O=[N+]([O-])c1cccc(-c2c(-c3ccccc3)ncc3ccc(F)cc23)c1 the results were TDP1 cell noCPT 8.2µM*, TDP1 inh 2% and DT40 TDP1 CPT 9.2µM*.
Screening C/C(CC(=O)Nc1ccc(Cl)c(C(F)(F)F)c1)=N\NC(=O)c1ccccc1O returned TDP1 cell noCPT inconclusive, TDP1 inh 9%, Gal4-VP16 FLuc inconclusive, DT40 TDP1 CPT inconclusive and RORgamma inh inconclusive.
COc1ccc(CCCc2nnc(SCC(=O)Nc3ccc(C)cc3C)o2)cc1 was read as TDP1 cell noCPT inconclusive and DT40 TDP1 CPT -29%.
Screening O=C(/C=C/c1ccco1)Nc1cccc(NC(=O)/C=C/c2ccco2)n1 returned TDP1 cell noCPT 21µM*, Gal4-VP16 FLuc inconclusive, DT40 TDP1 CPT 23µM* and RORgamma inh 18%.
`O=C1CC2(CCCC2)CC(=O)N1CCNCC1COc2ccccc2O1` (configuration not stated) gave TDP1 cell noCPT -22%, TDP1 inh 7% and DT40 TDP1 CPT -17%.
CCOc1ccc(S(=O)(=O)N(CC(=O)NC2CCCC2)c2ccc(F)cc2)cc1 was read as TDP1 cell noCPT -27% and DT40 TDP1 CPT inconclusive.
`O=C(COc1ccc2oc(-c3ccccc3)cc(=O)c2c1)NCc1ccco1` gave TDP1 cell noCPT 29µM*, TDP1 inh 50µM*, Gal4-VP16 FLuc 11%, DT40 TDP1 CPT inconclusive and RORgamma inh 18%.
For COc1cc(C(=O)N(CCCN(C)C)c2nc3c(OC)cccc3s2)cc(OC)c1OC the results were TDP1 cell noCPT 21µM*, TDP1 inh -1% and DT40 TDP1 CPT inconclusive.
`Cc1ccc(-c2nnn3c2nc(NC2CCC(C)CC2)c2ccccc23)cc1` (configuration not stated) gave TDP1 cell noCPT inconclusive, TDP1 inh 1% and DT40 TDP1 CPT -12%.
`CC1SCC(=O)N(CC(=O)NC2CCCCC2)C1=O` (configuration not stated) gave TDP1 cell noCPT 8%, TDP1 inh 0%, Gal4-VP16 FLuc 14%, DT40 TDP1 CPT -3% and RORgamma inh 8%.
Screening CC(C)c1c(O)ccc2c1CCC1[C@@](C)(CO)CCC[C@@]21C (some centres not stated) returned TDP1 cell noCPT inconclusive, TDP1 inh 13%[56.1 µM], Gal4-VP16 FLuc -14%, DT40 TDP1 CPT inconclusive and RORgamma inh 0%.
Screening COc1ccc(S(=O)(=O)NC2CC2)cc1C(=O)N1CCOCC1 returned TDP1 cell noCPT inconclusive, TDP1 inh 6%, Gal4-VP16 FLuc -2%, DT40 TDP1 CPT inconclusive and RORgamma inh 4%.
For Cc1cc(-c2ccccc2)n2ncc(-c3ccccc3)c2n1 the results were TDP1 cell noCPT -22%, TDP1 inh -8%, Gal4-VP16 FLuc 10µM*, DT40 TDP1 CPT -17% and RORgamma inh inconclusive.
For COc1ccc(-c2csc(NC(=O)CCCc3nc4ccccc4c(=O)[nH]3)n2)cc1OC the results were TDP1 cell noCPT inconclusive, TDP1 inh 5%[0.505 µM] and DT40 TDP1 CPT inconclusive.
For Cc1ccc(C2=NN(S(C)(=O)=O)C(c3ccc4c(c3)OCO4)C2)cc1 (configuration not stated) the results were TDP1 cell noCPT 13µM*, TDP1 inh 3%, Gal4-VP16 FLuc -10%, DT40 TDP1 CPT 21µM* and RORgamma inh 4%.
Screening O=C(CN1CCOc2ccccc21)N1CCN(c2cccc(Cl)c2)CC1 returned TDP1 cell noCPT 29µM* and DT40 TDP1 CPT inconclusive.
CC(=O)c1cccc(NC(c2ccc(F)cc2)c2nnc(-c3ccccc3)o2)c1 (configuration not stated) was read as TDP1 cell noCPT 18µM*, TDP1 inh -3% and DT40 TDP1 CPT inconclusive.
`COc1ccc(-c2csc(NC(=O)CCn3cnc4ccccc4c3=O)n2)cc1OC` gave TDP1 cell noCPT 18µM*, TDP1 inh 3%, Gal4-VP16 FLuc -26%, DT40 TDP1 CPT inconclusive and RORgamma inh -34%.

Compound activity: PubChem, National Center for Advancing Translational Sciences (NCATS)
